# Source: PubChem BioAssay (NCATS)
# Records with an inconclusive call do not appear. A call without a number means that no potency is given here. Activity calls are given as the source filed them. Calls follow the shape of the dose curve; as a rule, active = well fitted inhibition curve with a large enough effect; inconclusive = small, poorly fitted or top-dose-only effect; inactive = flat fitted curve, though single readings scatter.
# Assay: Primary qHTS for inhibitors of nuclear receptor binding SET domain protein 2 (NSD2) in an isogenic RCH-ACV NSD2 p.E1099K mutant (9B) (AID 1645876); also: nearly all actives have a fitted effect of over 70% in size
smiles,measurement,value
Nc1ccn(CC(CO)OCP(=O)(O)O)c(=O)n1 (stereo unspecified),Potency,inactive
